# Peg3 prom inh: inhibitors of Peg3 promoter; HeLa PEG-Prom luciferase reporter, luminescence, overnight; inhibition, % at 20 µM; 360,000 tested, 1.7% active;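 active = inhibition of at least 50% at 20 µM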
# TRPM1 prom inh: MITF TRPM1 promoter inhibition in SK-MEL-5 cells. SK-MEL-5 TRPM1 promoter luciferase, 24 h. inhibition, % at 12.5 µM. 330,000 tested, 0.83% active;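 active = mean inhibition across replicates of 60% or more, whatever share of single replicates reaches that level; inconclusive = some that reach 60%, reason not given; inactive = mean inhibition across replicates below 60%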
# PAX8 reporter: inhibitors of PAX8 transcriptional activity in RMG-I cells | 360,000 tested, 1.2% active | AID 652154 | inhibition, % at 12.6 µM | RMG-I TPO-luciferase reporter, SteadyGlo, 24 h;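 active = mean replicate inhibition at least 60% with every replicate also reaching 60%; inconclusive = only one of the two criteria is met; inactive = mean below 60% and not all replicates reaching 60%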;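 also: luciferase light reporting Pax8 driven TPO promoter activity; plate controls were median of neutral control wells for no effect and mitoxantrone controls for full effect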
# EWS-Fli block: inhibitors of EWS/Fli oncoprotein transcriptional activity | A673 NR0B1-luciferase reporter, viability-normalised | inhibition, % at 12.6 µM | 350,000 tested, 0.67% active | AID 651661;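 active = mean inhibition of at least 50% after viability correction, with every replicate also passing that limit; inconclusive = mean reaches 50% but only one of two replicates passes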;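 also: firefly luciferase signal divided by Alamar Blue viability fluorescence both relative to DMSO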
# ABHD5 PLIN5 PPI: ABHD5-PLIN5 protein interaction inhibition; Q00G26+Q8WTS1; Split G. princeps luciferase complementation, luminescence, 4 h; inhibition, % at 4 µM; 360,000 tested, 0.78% active; AID 602281;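 active = inhibition above the mean inhibition across every tested compound plus 3 SD, cut at about 22% in these data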;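 also: 0% = DMSO only wells and the 100% control is not disclosed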
# Shn3 3UTR inh: reduces Shn3 3'UTR luciferase signal in osteoblasts. 360,000 tested, 0.52% active. Clone20 osteoblast Shn3 3'UTR firefly luciferase, 24 h. inhibition, % at 12.5 µM;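 active = mean inhibition of at least 75% with every replicate also reaching 75%; inconclusive = mean inhibition at least 75% but some replicate below; inactive = mean inhibition below 75%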;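 also: 0% = median of neutral control wells and 100% = pilot-screen positive control compound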
# ABHD5-PLIN5 conf: confirmation of human ABHD5-PLIN5 interaction inhibitors. shares compounds with ABHD5 PLIN5 PPI. inhibition, % at 4 µM. biochemical ABHD5-PLIN5 interaction, luminescence. AID 651612. 2,200 tested, 67% active; in the data active = inhibition above about 23%;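 also: 0% = DMSO vehicle wells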
# HNF4 counter: counter-screen for ABHD5-PLIN5 inhibitors: HNF4 split-luciferase. shares compounds with ABHD5 PLIN5 PPI. HNF4 dimerization, luminescence, biochemical. inhibition, % at 4 µM. 2,200 tested, 77% active. AID 651674;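 active = mean inhibition across replicate wells exceeding the computed hit threshold, cut at about 13% in these data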;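 also: light from luciferase halves that rejoin when HNF4 fusion proteins dimerize; 0% = DMSO only wells and the 100% control is not given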
# Target sequence (P41235 whole entry, looked up, the tested form may be a part): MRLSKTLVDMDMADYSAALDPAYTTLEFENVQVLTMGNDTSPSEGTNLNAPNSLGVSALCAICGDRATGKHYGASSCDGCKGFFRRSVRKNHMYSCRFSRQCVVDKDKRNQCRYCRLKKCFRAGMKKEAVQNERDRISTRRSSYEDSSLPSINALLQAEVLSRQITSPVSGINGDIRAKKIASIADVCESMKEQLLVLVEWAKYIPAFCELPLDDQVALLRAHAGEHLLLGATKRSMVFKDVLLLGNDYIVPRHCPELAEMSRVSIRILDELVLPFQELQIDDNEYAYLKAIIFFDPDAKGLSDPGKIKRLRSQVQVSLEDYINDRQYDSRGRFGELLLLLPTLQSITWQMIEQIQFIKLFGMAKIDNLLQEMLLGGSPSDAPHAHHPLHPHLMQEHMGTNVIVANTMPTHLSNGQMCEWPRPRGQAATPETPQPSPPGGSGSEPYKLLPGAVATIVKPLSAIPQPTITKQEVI
# Numbers without * were called inactive; u = inconclusive; x = not tested or not shown; ! = repeats disagree. Sampled rows, rich in hits. Any-hit rate of the full collection: about 3%.
SMILES,Peg3 prom inh,TRPM1 prom inh,PAX8 reporter,EWS-Fli block,ABHD5 PLIN5 PPI,Shn3 3UTR inh,ABHD5-PLIN5 conf,HNF4 counter
Cc1cc(C)c(NC(=O)CN2CCN3CCCC3C2)c(C)c1 (stereo not given),5,5,-4,9,32*!,-8,33*,1
C=CCOC(=O)/C=C/C(=O)NC(N)=O,11,4,0,7,35*,-14,57*,55*
C[C@H](CO)N1C[C@H](C)[C@@H](CN(C)S(=O)(=O)c2ccc(F)cc2)Oc2ncc(-c3ccncc3)cc2C1=O,x,x,-14,6,x,x,x,x
COC(=O)C1=C(O)/C(=C\c2ccc(CNS(=O)(=O)c3ccc(Cl)cc3)o2)N=C1C,19,-1,2,-14,32*,4,29*,39*
CN(C)c1ccc(Cc2cc3c(O)ccc(O)c3cc(Cc3ccc(N(C)C)cc3)c2=O)cc1,25,37,11,-13,87*,17,95*,47*
O=C(C[C@H]1C[C@H]2c3cc(NS(=O)(=O)c4ccccc4)ccc3O[C@H]2[C@H](CO)O1)N1CCCCC1,x,x,0,6,x,x,x,x
CC(C)(C)c1csc(NC(=O)C2COc3ccccc3O2)n1 (stereo not given),-297,-64,-174,x,-2,-79,x,x
CC(C)(C)S(=O)N1Cc2cc(C(=O)N[C@@H]3CCN(Cc4ccccc4)C3)nc(-c3cccc(-c4cc5ccccc5o4)c3)c2[C@@H]1CCO (stereo not given in full),34,x,27,-25,26*,35,12,0
COc1ccc(/C=C/C(=O)N(C)CC(=O)Nc2cccc(F)c2)cc1S(=O)(=O)N1CCCCC1,27,17,48,0,0,-19,x,x
Cc1ccc(-c2ccc3c(c2)O[C@H](CN(C)Cc2cccnc2)[C@H](C)CN([C@@H](C)CO)S3(=O)=O)cc1,x,x,x,9,x,x,x,x
O=C(CCl)N(CCCNC(=O)C(F)(F)F)c1ccc([N+](=O)[O-])cc1,24,20,15,39,7,-23,x,x
C=C1C(=O)C2=CC1CCC(=O)C1(C)CCC(OC(C)=O)C(C)(C)C1CC2O (stereo not given),99*,x,105*,57*,44*,84*,58*,92*
CC1=NNC(=O)/C1=C\c1cn(-c2ccccc2)nc1-c1ccccc1,104*,95*,33,82*,74*,97*,99*,101*
CC1=NN(C(=S)Nc2ccccc2)C(c2ccccc2)C1 (stereo not given),-7,-3,-1,x,-7,-14,x,x
O=C(O)C[C@H]1C[C@H]2c3cc(NC(=O)NC4CCCC4)ccc3O[C@H]2[C@H](CO)O1,x,x,-3,1,x,x,x,x
COc1ccc(/C=C2\CC/C(=C\c3ccc(OC)cc3OC)C2=O)c(OC)c1,-113,-19,-18,-49,-1,20,x,x
C[C@@H]1CN([C@H](C)CO)C(=O)c2cccc(NC(=O)C3CCOCC3)c2O[C@@H]1CN(C)S(=O)(=O)c1ccccc1,x,x,5,2,x,x,x,x
CO[C@H]1CN(C)C(=O)c2ccc(NS(=O)(=O)c3cccc(F)c3)cc2OC[C@@H](C)NC[C@@H]1C,x,x,x,0,x,x,x,x
O=c1c(-c2ccco2)nc2ccccc2n1C(c1ccccc1)c1nc2ccccc2[nH]1 (stereo not given),x,x,-96,-68,36*,x,28*,16*
CCCSc1nc(NCc2ccco2)c2c3c(sc2n1)COC(C)(C)C3,-65,-16,-11,x,28*,-1,7,5
CC(C)(C)S(=O)(=O)c1nc2ccccc2s1,-5,-11,20,x,3,7,x,x
Cc1ccc(/C=C/C(=O)Nc2ccc(S(N)(=O)=O)cc2)o1,-3,3,-6,3,36*,-4,64*,81*
O=C(/C(=C/c1ccc(Cl)cc1)c1nc2ccccc2[nH]1)c1ccccc1,108*,84*,x,x,28*,u,100*,94*
O=C(O)CCc1ccc(-c2ccc(Br)cc2)o1,-60,7,8,x,29*,-24,24*,71*
N#C/C(=C\c1cccc(NC(=O)c2ccccc2Cl)c1)C(=O)NCCc1ccccc1,12,37,-2,-1,47*,-18,83*,78*
SMILES,Peg3 prom inh,TRPM1 prom inh,PAX8 reporter,EWS-Fli block,ABHD5 PLIN5 PPI,Shn3 3UTR inh,ABHD5-PLIN5 conf,HNF4 counter
COC(=O)C[C@@H]1CC[C@@H]2[C@@H](COc3ccc(NC(=O)c4ccccc4)cc3C(=O)N2C)O1,x,x,0,19,x,x,x,x
CO[C@@H](CN(C)C(=O)Nc1ccc(Cl)cc1)[C@@H](C)CN(Cc1ccccc1Cl)[C@@H](C)CO,x,x,x,19,x,x,x,x
C[C@@H]1CN([C@H](C)CO)C(=O)c2cccc(NC(=O)c3ccc(-c4nccs4)cc3)c2O[C@H]1CN(C)C(=O)NC1CCCCC1,x,x,x,-3,x,x,x,x
Cc1ccc(S(=O)(=O)Nc2nc3ccccc3nc2NCc2ccco2)cc1C,14,1,x,x,28*,-2,15,27*
O=C1N(Cc2ccccc2)CC2(Br)COCOC12O (stereo not given),9,-3,1,-1,39*,-11,93*,102*
CN1C(=O)/C(=C\C(=O)c2cccs2)c2ccccc21,26,51,89*,42,65*,31,67*,87*
Cc1nc(Nc2ccccc2)c2oc3ccc(Cl)cc3c2n1,-86,-31,-29,-43,3,-9,x,x
CC(C)(C)C(=O)Nc1ccc(/C=C/C(=O)c2ccco2)cc1,-99,-40,-50,2,37*,-75,61*,44*
COc1ccccc1CNC(=O)C[C@H]1C=C[C@@H](NC(C)=O)[C@H](CO)O1,x,x,3,-1,x,x,x,x
COc1ccccc1NC(=O)CC1C(=O)NCCN1C(=O)Nc1ccc(Cl)c(Cl)c1 (stereo not given),45,-5,x,x,24*,17,13,6
COc1ccc(C(C(=O)NC2CCCCC2)n2c(=O)c(-c3ccco3)nc3ccccc32)cc1 (stereo not given),x,x,21,12,66*,x,85*,30*
CCOC(=O)c1cc2c(=O)n3ccccc3nc2n(Cc2ccco2)c1=NC(=O)c1ccccc1OCC,6,11,5,2,24*,5,14,45*
CCCC#Cc1cnc2c(c1)C(=O)N([C@@H](C)CO)C[C@H](C)[C@@H](CN(C)C)O2,x,x,x,-10,x,x,x,x
Cc1nc2c(o1)CCc1ccccc1C2N1CCN(C)CC1 (stereo not given),8,4,0,4,57*!,-18,40*,7
O=c1cc(-c2ccccc2Cl)oc2cc(O)cc(O)c12,-233,-42,-111,-36,-2,82,x,x
COCCCN1CCN(C2Cc3ccccc3Sc3ccc(Cl)cc32)CC1 (stereo not given),19,-12,2,x,25*,-6,17,3

# Screens (PubChem)
